High-throughput results as filed in PubChem BioAssay.
Shown are actives, neighbours in structure and some others; about 3.1% of the full set was active somewhere.
PTAP TSG101 blk = blocks PTAP/TSG101 interaction to inhibit HIV-1 budding | Potency, µM (titrated, usually from 115 µM), most hits filed as inhibitors | Fluorescence polarization, FITC-PTAP peptide / Tsg101 binding | 340,000 tested, under 10 active; active = well fitted inhibition curve with a large enough effect in the main read-out, with a control signal flat, not every such curve was filed as active; inconclusive = small, poorly fitted or top-dose-only effect, or effect the other way, or a change in a side signal; inactive = no such curve, though single readings can be large or run the other way
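Steps: Tsg101 binding domain dispensed (10 uM final), compounds pinned in DMSO, FITC-labeled PTAP-motif peptide added (50 nM final); after 20 min binding at room temperature, polarization measured.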
uPA surface inh = inhibitors of cell surface uPA generation; cell surface uPA generation assay, qHTS; Potency, µM (highest dose often 38.3 µM), hits mostly inhibitors; 330,000 tested, 0.31% active; active = well fitted inhibition curve with a large enough effect; inconclusive = small, poorly fitted or top-dose-only effect; inactive = no such curve, though single readings can be large or run the other way; tested in mouse RAW 264.7 cells; also: nearly all actives have a fitted effect of over 55% in size
VDR inh = blocks the human vitamin D receptor; P11473; Potency, µM, actives largely listed as inhibitors; AID 504847; VDR-SRC2-3 peptide fluorescence polarization, 2 h; 400,000 tested, 0.93% active
Target sequence (P11473 whole entry, looked up): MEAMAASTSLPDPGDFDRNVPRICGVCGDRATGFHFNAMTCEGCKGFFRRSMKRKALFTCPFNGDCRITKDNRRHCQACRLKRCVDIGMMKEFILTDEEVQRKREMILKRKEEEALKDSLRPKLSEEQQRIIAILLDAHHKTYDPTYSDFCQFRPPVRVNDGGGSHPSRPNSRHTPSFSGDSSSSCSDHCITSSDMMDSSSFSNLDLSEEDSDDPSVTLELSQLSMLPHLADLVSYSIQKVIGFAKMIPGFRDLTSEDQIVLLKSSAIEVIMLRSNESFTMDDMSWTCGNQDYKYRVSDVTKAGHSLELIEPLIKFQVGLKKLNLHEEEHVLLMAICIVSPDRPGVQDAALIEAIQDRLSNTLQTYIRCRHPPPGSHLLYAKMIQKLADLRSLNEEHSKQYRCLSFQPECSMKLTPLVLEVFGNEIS
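Fluorescence polarization assay measuring small-molecule disruption of VDR binding to the coregulator peptide SRC2-3. Compounds were pin-transferred (23 nl) into the reagent mix and incubated 2 h at room temperature before reading.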
TSHR antagonist = human thyrotropin receptor antagonism; activity change, negative = inhibition, % at 11.5 µM; TSHR-expressing cells, TSH-stimulated cAMP HTRF, 2 h; hits give low values; P16473; 330,000 tested, 0.2% active;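 active = activity change below a set negative limit, meaning inhibition stronger than a set level, cut at about -70% in these data; inconclusive = activity change between two set negative limits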
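Cell-based HTRF cAMP assay; TSHR cells + compound, TSH EC80 (4nM final), 2 h, 37 deg C. Lysis with anti-cAMP cryptate and cAMP-d2, 30 min RT, read 665/620 nm.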
PLK1 PBD inh = blocks phosphopeptide binding to human PLK1 polo-box domain | P53350 | Plk1 PBD binding of FITC phosphopeptide, fluorescence polarization | Potency, µM, most hits filed as inhibitors | 360,000 tested, 2.8% active | AID 720504; also: series mostly up to about 57 µM; nearly all actives have a fitted effect of over 65% in size
Hits are given with their value; i = inactive; ? = inconclusive; nt = no result given. Unless noted, calls follow the shape of the dose curve; as a rule, active = well fitted curve in the direction sought with a large enough effect; inconclusive = small, poorly fitted or top-dose-only effect, or another doubt; inactive = no such curve, though single readings can be large; an effect the other way counts as inactive or inconclusive.

SMILES	PTAP TSG101 blk	uPA surface inh	VDR inh	TSHR antagonist	PLK1 PBD inh
CCNC(=O)C1(C)CCCN(C(=O)c2ccc(OC)c(F)c2)C1 (centres undefined)	nt	nt	nt	nt	i
Cc1ccc(NC(=O)CN(C)S(=O)(=O)c2ccc3nc(C)sc3c2)c(C)c1	nt	nt	i	nt	nt
O=C1OC(c2ccccc2)/C(=C(/O)c2ccc(Cl)cc2)C1=O (centres undefined)	i	i	44.7µM	i	i
O=C(CSc1nncc(=O)[nH]1)NCc1ccccc1	i	i	i	i	27µM
COCCNC(=O)CCC(=O)NNc1nc2ccccc2c2nc(C)nn12	i	i	i	i	i
O=C1C=CC(n2cc(F)c(=O)[nH]c2=O)O1 (centres undefined)	nt	nt	nt	nt	i
CCCc1nc2c(s1)CCc1onc(-c3ccc(Br)cc3)c1-2	i	i	?	nt	15µM
COc1ccccc1N(CC(=O)Nc1ccccc1C(F)(F)F)S(=O)(=O)c1ccc(C)cc1	nt	nt	i	nt	nt
O=C(Nc1ccc(S(=O)(=O)N2CCOCC2)cc1)c1ccc2c(c1)S(=O)(=O)c1ccccc1C2=O	i	i	i	i	i
CC(=O)NC(Cc1ccccc1)C(=O)NC1CCN(C(=O)c2ccc([N+](=O)[O-])cc2)CC1 (centres undefined)	i	i	i	i	3.36µM
COc1ccccc1NC(=O)O/N=C(\N)c1ccccc1	i	i	?	i	10.6µM
CC(Nc1nc(-c2ccc3c(c2)NC(=O)CO3)cs1)c1ccccc1 (centres undefined)	i	i	i	i	17µM
O=C(c1ccc(Br)cc1)c1cc2ccc(O)cc2oc1=O	i	i	?	i	10.6µM
COc1ccc(CCNc2oc(/C=C/c3cc(OC)c(OC)c(OC)c3)nc2C#N)cc1OC	nt	nt	i	nt	nt
O=C1NC(=S)NC1=Cc1ccco1	i	i	28.2µM	nt	23.8µM
N/C(Cc1cccc2ccccc12)=N\OC(=O)c1ccc2c(c1)OCO2	i	i	?	i	24µM
Cc1cc(C)c(NC(=O)CN(C2CCCCC2)C2CCCCC2)c(C)c1	i	i	i	i	i
COc1ccc(-c2nnc3n2N=C(C)CS3)cc1	i	i	i	i	i
CCC(NC(=O)C(C)NC)C(=O)N1CCCC1C(=O)NC1CCCc2ccccc21 (centres undefined)	i	0.4µM	i	i	i
COC(=O)c1ccc(OC(=O)c2ccc(OCc3c(C)noc3C)c(OC)c2)cc1	nt	nt	nt	i	nt
O=C(NCCOc1ccccc1)C1CCCCC1	i	i	i	i	i
CN(C)C(=O)c1ccc(-c2nccc(Nc3ccc(F)cc3)n2)cc1	nt	nt	50.1µM	nt	nt
Cc1cc(=O)n2nc(-c3ccccc3)sc2c1C#N	i	i	?	i	21µM
COc1ccc(Nc2ncnc3c2cnn3-c2cc(Cl)ccc2C)cc1OC	nt	nt	i	nt	nt
COC(=O)C1=C(C(=O)OC)C(c2cc(Br)ccc2O)c2sc(=O)[nH]c2S1 (centres undefined)	i	i	?	i	3µM
SMILES	PTAP TSG101 blk	uPA surface inh	VDR inh	TSHR antagonist	PLK1 PBD inh
CCN(CC)c1ccc(NC(=O)COc2ccccc2C)cc1S(=O)(=O)Nc1ccccc1OC	i	i	?	i	5.3µM
COc1ccc(F)cc1-c1cc(NC=O)c2ncc(-c3cc(OC)c(OC)c(OC)c3)n2c1	nt	nt	nt	nt	i
COc1ccc(-c2c(Sc3ccccc3)c3cc(-c4ccc(OC)c(F)c4)ccc3n2C)cc1	nt	nt	nt	nt	i
COc1cc(/C=C/C(=O)c2ccc(C)cc2)ccc1OCC#N	i	i	50µM	i	i
O=C(O)c1cccc(-n2cccc2/C=C\[N+](=O)[O-])c1	i	i	?	i	27µM
CCCCCCCCNS(=O)(=O)CCNCc1ccccc1OC	i	i	i	nt	i
COC(=O)c1ccc(-n2c(C)cc(C(=O)CSc3cccc[n+]3[O-])c2C)cc1	i	?	i	i	i
CN(CC(=O)Nc1ccc(Cl)c(C(F)(F)F)c1)C(=O)CCCNC(=O)c1ccc(Cl)cc1	i	8.9µM	i	i	i
COc1cccc(OC)c1-c1cc(C(=O)NC2(C(=O)O)C3CC4CC(C3)CC2C4)nn1-c1ccc(C(=O)N(C)CCCN(C)C)cc1C(C)C (centres undefined)	nt	nt	i	nt	nt
O=S(=O)(Nc1ccc(NS(=O)(=O)c2ccccc2)c2ccccc12)c1ccccc1	nt	nt	nt	nt	i
CC(=O)c1ccc(S(=O)(=O)N2CCNCC2)cc1	i	i	?	i	15µM
CCN(CC)CCSc1nc(O)c(-c2ccccc2)c(=O)n1-c1ccccc1	i	i	i	i	i
COc1cccc(C(=O)N(C)CC2CCN(CCc3cccc(C(F)(F)F)c3)CC2)c1	i	i	i	i	i
CC(=O)NC(c1cc(Cl)c2cccnc2c1O)C(C)C (centres undefined)	i	3.2µM	i	i	nt
C[C@H](CO)N1C[C@H](C)[C@H](CN(C)S(=O)(=O)c2cccc(C#N)c2)OCc2cnnn2CCCC1=O	nt	nt	nt	nt	30µM
CN(Cc1ccccc1)C(=S)NC(=O)C1CCCCC1	i	i	i	i	i
COc1cc(/C=C2\SC(=O)NC2=O)ccc1Oc1ccc([N+](=O)[O-])cc1[N+](=O)[O-]	i	i	?	i	21µM
Cc1cc(C(=O)NC2CC(C)(C)Cc3c2cnn3-c2cccc(F)c2)n(C)n1 (centres undefined)	i	i	i	i	i
CCOc1cc(C(=O)Nc2ccc(-c3nc4cc(C)ccc4o3)cc2)cc(OCC)c1OCC	nt	nt	i	nt	nt
O=C1CSc2ccc(C(=O)Nc3cccc(S(=O)(=O)Nc4ccc(Br)cc4)c3)cc2N1	i	?	i	?	21.2µM
C=C1C(=O)OC2C=C(C)CCC=C(C)CCC12 (centres undefined)	nt	nt	40µM	nt	nt
